The list is not random: actives were taken first. Their share in the collection is about 2.5%.
WRN helicase inh-1: blocks human WRN helicase; Potency, µM (titrated, usually from 114 µM), for the others: at the highest dose activity change, negative = inhibition, actives largely listed as inhibitors; AID 651768; Q14191; WRN helicase unwinding, fluorescent forked duplex, kinetic; 360,000 tested, 0.46% active; also: % is scaled to controls: 0 for no effect and ±100 for the full control effect; nearly all actives have a fitted effect of over 55% in size
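WRN at 20 nM final preincubated with compound 15 min at room temperature; reaction started with 100 nM fluorophore/quencher forked duplex oligonucleotide and 2 mM ATP final. Unwinding followed kinetically by red fluorescence (ex 525, em 598 nm).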
POLB inh: inhibitors of human DNA polymerase beta; P06746; Pol beta primer extension/strand displacement, fluorescence kinetic; Potency, µM (top dose mostly 114 µM), inactives show at the highest dose activity change, negative = inhibition, most hits filed as inhibitors; 340,000 tested, 1.3% active; also: % is scaled to controls: 0 for no effect and ±100 for the full control effect
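Human Pol beta at 10 nM; strand-displacement substrate 50 nM final. Compound exposure 15 min at room temperature before start, reaction 10 min at room temperature.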
L3MBTL1 block: inhibitors of human L3MBTL1; AID 485360; Q9Y468; Potency, µM (highest dose often 57.1 µM), for inactives: top-dose activity, negative = inhibition, usual class: inhibitors; 230,000 tested, 0.66% active; AlphaScreen L3MBTL1–H3K9me1 peptide binding; also: % is scaled to controls: 0 for no effect and ±100 for the full control effect; nearly all actives have a fitted effect of over 60% in size
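First, the protein-peptide complex forms for 30 min at room temperature (L3MBTL1 50 nM, biotinylated H3K9me1 peptide 75 nM). Next, compounds are pin-transferred and incubated 30 min. Finally, AlphaScreen beads are added and read after 30 min.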
Pol kappa inh: blocks human DNA polymerase kappa activity. AID 588579. 400,000 tested, 0.53% active. purified Pol kappa, fluorescent DNA synthesis assay, 10 min. Q9UBT6. Potency, µM (top dose mostly 107 µM), inactives show at the top dose activity, negative = inhibition, usual class: inhibitors; also: % is scaled to controls: 0 for no effect and ±100 for the full control effect
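Here, compound and 10 nM enzyme are combined for 15 min at room temperature; adding 50 nM substrate (final) starts DNA synthesis, tracked by fluorescence at 0 and 10 min against buffer-only wells.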
Pol iota inh: blocks human DNA polymerase iota activity; Pol iota fluorescent replication assay, 10 min; 390,000 tested, 1% active; Potency, µM (series often up to 115 µM), for inactives: at the highest dose activity, negative = inhibition, usual class: inhibitors; Q9UNA4
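Fluorescent replication assay read twice, at 0 min and 10 min after adding 50 nM (final) substrate. Enzyme (10 nM) and compounds were first incubated 15 min at room temperature; enzyme-free buffer wells were negative controls.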
POLH inh: blocks human DNA polymerase eta activity. Potency, µM (titrated, usually from 114 µM), inactives show at the top dose activity change, negative = inhibition, hits mostly inhibitors. Q9Y253. 390,000 tested, 1.2% active. recombinant Pol eta, fluorescent DNA replication assay. AID 588591; also: % is scaled to controls: 0 for no effect and ±100 for the full control effect
Target sequence (Q9Y253 whole entry, looked up): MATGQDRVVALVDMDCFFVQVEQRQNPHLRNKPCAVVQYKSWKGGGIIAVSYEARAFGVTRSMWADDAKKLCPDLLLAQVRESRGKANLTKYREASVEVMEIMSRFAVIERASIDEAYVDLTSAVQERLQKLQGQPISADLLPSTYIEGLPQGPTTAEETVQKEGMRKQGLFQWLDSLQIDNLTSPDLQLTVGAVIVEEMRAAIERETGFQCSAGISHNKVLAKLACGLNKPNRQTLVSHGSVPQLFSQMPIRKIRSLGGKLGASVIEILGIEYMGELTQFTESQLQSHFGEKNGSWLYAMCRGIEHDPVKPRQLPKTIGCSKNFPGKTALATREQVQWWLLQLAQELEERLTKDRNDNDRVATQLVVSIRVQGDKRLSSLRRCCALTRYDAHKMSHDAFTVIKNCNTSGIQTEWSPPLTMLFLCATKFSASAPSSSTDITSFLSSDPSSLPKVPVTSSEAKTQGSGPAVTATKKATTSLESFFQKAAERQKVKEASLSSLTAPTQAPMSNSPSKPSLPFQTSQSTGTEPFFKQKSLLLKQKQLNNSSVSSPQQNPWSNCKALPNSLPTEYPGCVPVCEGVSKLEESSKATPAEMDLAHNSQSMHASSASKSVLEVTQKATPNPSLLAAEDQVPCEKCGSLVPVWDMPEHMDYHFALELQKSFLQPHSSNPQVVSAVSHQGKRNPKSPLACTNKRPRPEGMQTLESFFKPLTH
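Pol eta at 10 nM preincubated with compounds 15 min at room temperature; reaction started with fluorescent substrate (50 nM final) and read kinetically at 0 and 10 min.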
WRN helicase inh-2: WRN helicase inhibition, cherry-pick retest | shares compounds with WRN helicase inh-1 | WRN helicase DNA unwinding, fluorescence kinetic | Potency, µM (titrated, usually from 57.1 µM), for inactives: at the top dose activity, negative = inhibition, most hits filed as inhibitors | 610 tested, 63% active; also: nearly all actives have a fitted effect of over 65% in size
TO displacement: DNA binding via thiazole orange displacement; shares compounds with WRN helicase inh-1; thiazole orange DNA binding displacement, fluorescence; Potency, µM (doses to about 57.1 µM), inactives show at the top dose activity change, negative = inhibition, usual class: inhibitors; 610 tested, 10% active; AID 720499;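 also: drop in dye fluorescence marks compound binding to DNA; % is scaled to controls: 0 for no effect and ±100 for the full control effect; nearly all actives have a fitted effect of over 60% in size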
BLM helicase inh: counter-screen for WRN helicase inhibitors: human BLM helicase inhibition; shares compounds with WRN helicase inh-1; Recombinant BLM helicase DNA unwinding, red fluorescence; Potency, µM (titrated, usually from 57.1 µM), without a hit: top-dose activity change, negative = inhibition, hits mostly inhibitors; 610 tested, 60% active; AID 720503; also: nearly all actives have a fitted effect of over 60% in size
* hit, by the source's call; ? = inconclusive; . = no result shown; [ ] = dose if it differs, or a comment. Calls follow the shape of the dose curve; as a rule, active = well fitted curve in the direction sought with a large enough effect; inconclusive = small, poorly fitted or top-dose-only effect, or another doubt; inactive = no such curve, though single readings can be large; an effect the other way counts as inactive or inconclusive. Potency is read from the fitted curve at half-maximal effect.

SMILES | WRN helicase inh-1 | POLB inh | L3MBTL1 block | Pol kappa inh | Pol iota inh | POLH inh | WRN helicase inh-2 | TO displacement | BLM helicase inh
CC(C)N1CCc2c(sc(NC(=O)c3cc4cc([N+](=O)[O-])ccc4s3)c2C(N)=O)C1 | 79µM* | -22% | -21% | -27% | 26% | -19% | 17µM* | 17µM* | 14µM*
Cc1ccc(NC2c3ncccc3C(=O)N2c2ccccc2C)cc1C (stereo not given) | 45µM* | 21% | ? | -11% | 56µM* | -9% | 2% | -3% | -16%
COc1cc2c(cc1OC)-c1cc(NCc3ccccn3)nc(=O)n1CC2 | 45µM* | 1% | ? | -1% | 2.5µM* | -5% | -26% | -13% | -28%
COCCNc1nc(NCc2cccc(OC)c2)c2sc(-c3ccccc3)cc2n1 | -7% | . | . | . | . | . | . | . | .
C=CCOc1ccc(Br)cc1CNCCO | 9% | 2% | -4% | 9% | 55% | -14% | . | . | .
O=C(NCc1ccccc1)c1cc(=O)c2ccccc2o1 | -6% | 0% | 4% | -15% | -5% | 7% | . | . | .
O=C1ON=C(c2ccc(Cl)cc2)/C1=C/c1ccc(O)cc1 | 9.5µM* | 5% | . | 0% | 60% | ? | 22µM* | -3% | ?
O=[N+]([O-])c1ccc(S(=O)(=O)c2ccccc2)nc1 | ? | 35% | . | -1% | -8% | -10% | . | . | .
O=[N+]([O-])c1c(NCCCO)cc(Sc2nc3ccccc3s2)c2nonc12 | 19µM* | -26% | 23% | ? | ? | -17% | ? | -15% | ?
Cc1ccc(CN(C)C(=O)CCc2nc3sc4c(c3c(=O)[nH]2)CCCC4)o1 | ? | 25µM* | . | -40% | 18µM* | 22µM* | ? | -19% | ?
CCN(CC)S(=O)(=O)c1cc(C)ccc1SC | -2% | -17% | 12% | -13% | 15% | -5% | . | . | .
CC[C@@H](C)CN1C(=O)N[C@@H](CCc2ccccc2)C(C(C)=O)=C1C | 0% | 0% | . | -21% | 21% | -10% | . | . | .
CC(C)CC(=O)NC(c1cccs1)c1ccc2cccnc2c1O (stereo not given) | 3% | 3% | 8% | -13% | 95% | -13% | . | . | .
O=[N+]([O-])c1ccc2[nH]c(O)c(N=Nc3ccc(F)cc3)c2c1 | -3% | 9% | . | -11%[60.1 µM] | -16% | -2% | . | . | .
COc1cc(/C=C2\SC(=S)N(N3CCOCC3)C2=O)ccc1O | -16% | -14% | . | -18% | ? | ? | . | . | .
CCCN1C(=O)/C(=C/C=C2\N(CC)c3ccccc3C2(C)C)SC1=S | 19µM* | 7% | -16% | -5% | 36% | 56µM* | 22µM* | 477% | 22µM*
CC1(C)Cc2c(cnn2-c2ccc(F)cc2)C(NC(=O)c2ccc(=O)oc2)C1 (stereo not given) | -29% | -25% | . | -15% | 47% | -4% | . | . | .
O=C(NCC1CCCO1)c1nn2c(C(F)(F)F)cc(-c3cccs3)nc2c1Br (stereo not given) | 2% | 32% | . | -7% | 87% | 3% | . | . | .
CCCCn1nnnc1SCC(=O)NNC(=O)C1CCCCC1 | -10% | 29% | 6% | 3% | 9% | -14% | . | . | .
CC[C@]12C(=O)N(C)C[C@H]([C@@H]3C(=O)N(C)C(=O)[C@@H]31)N2C(=O)c1ccc(C(F)(F)F)cc1 | -2% | . | 4% | 9% | 23% | -14% | . | . | .
Cc1nnc(-c2cccc(Br)c2)c2cn(-c3cccc(Br)c3)nc12 | 25µM* | -7% | -4% | -15% | 2% | ? | ? | 17% | 9.6µM*
O=S(=O)(O)c1nc2ccccc2n1CCOc1ccccc1 | -3% | 23% | -3% | -4% | -20% | -14% | . | . | .
CCN(CC)Cc1cc(Nc2c3ccccc3nc3c4ccccc4n(C)c23)cc(CN(CC)CC)c1O | ? | . | . | ? | ? | ? | 17µM* | 38µM* | -19%
COc1ccccc1NC(=O)CSc1nnc2c3ccccc3n(C)c2n1 | . | 31% | . | -10%[60.1 µM] | 7% | -17% | . | . | .
O=C(Nc1ccc2c(c1)OCCO2)C1CCN(C(=O)c2ccc(Cl)cc2)CC1 | 12% | 3% | 0% | -23% | 15% | -12% | . | . | .
SMILES | WRN helicase inh-1 | POLB inh | L3MBTL1 block | Pol kappa inh | Pol iota inh | POLH inh | WRN helicase inh-2 | TO displacement | BLM helicase inh
Cn1cccc1CC(=O)N/N=C\c1ccccc1 | 0% | 0% | -12% | -6% | ? | 2% | . | . | .
CC(C)(C)N(Cc1ccc2c(c1)OCO2)C(=O)/C=C\S(=O)c1ccccc1 (stereo not given) | ? | . | . | -5% | -9% | -11% | 12µM* | -12% | 24µM*
CCc1nnc(NC(=O)c2cc(-c3ccc(C)o3)nc3ccccc23)s1 | ? | . | -8% | -10% | 8% | -4% | ? | -13% | -5%
CCCn1ccc(O)c(Cc2ccc(Cl)cc2)c1=O | -6% | -3% | -8% | -8% | 8% | -3% | . | . | .
CCOc1ccc(NC(=O)Cn2cc(C(=O)c3ccccc3)c(=O)c3cc(OC)ccc32)cc1 | . | 4% | . | -8% | 47% | -12% | . | . | .
COc1ccc(CN2CC(=O)N(c3ccc(C)c(C)c3)C2=S)cc1OC | ? | 3% | . | ? | -92% | -98% | -8% | -4% | -4%
COc1cccc(/C=C(\C#N)c2nc3ccc(C)cc3[nH]2)c1OCC(=O)O | ? | -3% | . | -15% | 44% | -4% | 6.8µM* | -16% | -21%
CN(C)CCCNc1nc2cc(-c3ccc4c(ccn4C)c3)sc2c(=O)n1C | ? | . | . | . | . | . | 24µM* | 24µM* | -14%
COc1ccc(-n2nc(C(=O)N3CCC(C)CC3)c3c4ccccc4n(C)c3c2=O)cc1Cl | . | 25% | . | -4% | 8% | -1% | . | . | .
COC(=O)c1ccc(CCc2cc(O)c(Br)cc2O)cc1 | 25µM* | . | . | -12% | -12% | -22% | -27% | -11% | ?
CCOC(=O)c1sc(NC(=O)c2nc3ncccn3n2)c(C(=O)OC)c1C | . | 16% | . | -16% | -4% | -10% | . | . | .
